Lassa entry inh = Lassa virus entry inhibition; hit rate 1.2% among 300,000; Lassa virus pseudotype entry inhibition, cell reporter; Potency, µM (top dose mostly 37.9 µM), for inactives: at the top dose activity change, negative = inhibition, most hits filed as inhibitors; AID 540256; calls by dose curve; tested in HEK293 cells; note: potency is the fitted concentration of half-maximal effect; % is set by controls: 0 for no effect and ±100 for the full control effect; nearly all actives have a fitted effect of over 50% in size
HCV inhibitor = blocks hepatitis C virus | Huh7.5.1 HCVcc-Cre infection, luciferase reporter, 44 h | hit rate 3.4% among 340,000 | Potency, µM (doses to about 41.8 µM), for inactives: at the top dose activity change, negative = inhibition, most hits filed as inhibitors; active = well fitted inhibition curve with a large enough effect; inconclusive = small, poorly fitted or top-dose-only effect, or another doubt; inactive = no such curve, though single readings can be large or run the other way; note: potency is the fitted concentration of half-maximal effect; % is set by controls: 0 for no effect and ±100 for the full control effect
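HCVcc-Cre virus at an moi near 0.5 was added right after compound to cells cultured 4 h from seeding (1,000 cells/well). Luciferase activity was determined 44 h later, 15 min after substrate addition at RT.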
HCMV antiviral = blocks human cytomegalovirus replication. HFF cells, HCMV-luciferase reporter, 72 h; active compounds read low. activity change, negative = inhibition, % at 57.5 µM. hit rate 4.5% among 410,000. AID 1259415; in the data active = activity change below about -60%; inconclusive = no clear call, values can overlap the other calls; inactive = above about -39%; note: % is set by controls: 0 for no effect and ±100 for the full control effect
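Two-dose cell screen: HFF monolayers treated with compounds and infected with luciferase-expressing HCMV at 1 PFU/cell, 72 h at 37C, then lysed for luciferase measurement.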
MARV entry inh = Marburg virus entry inhibition | Marburg virus pseudotyped entry inhibition, cell reporter | Potency, µM (doses to about 37.8 µM), without a hit: at the highest dose activity change, negative = inhibition, most hits filed as inhibitors | hit rate 1.8% among 300,000; calls by dose curve; tested in HEK293 cells; note: potency is the fitted concentration of half-maximal effect; % is set by controls: 0 for no effect and ±100 for the full control effect
SARS PLP yeast = SARS-CoV PLP inhibition in yeast; hit rate 0.19% among 330,000; AID 485353; Potency, µM (top dose mostly 32.9 µM), for the others: at the highest dose activity, positive = growth rescue, actives largely listed as activators; S. cerevisiae expressing SARS-CoV PLpro, growth rescue; calls by dose curve; note: potency is the fitted concentration of half-maximal effect; 0% is about no effect; nearly all actives have a fitted effect of over 55% in size
FMDV inh = antivirals against foot and mouth disease virus; hit rate 1.2% among 410,000; Potency, µM (series often up to 57.9 µM), for inactives: top-dose activity change, negative = inhibition, actives largely listed as inhibitors; AID 1159524; FMDV antiviral cell-based qHTS; calls by dose curve; tested in HEK293T cells; note: read-out not given here; potency is the fitted concentration of half-maximal effect; % is set by controls: 0 for no effect and ±100 for the full control effect; nearly all actives have a fitted effect of over 45% in size
An asterisk follows results filed as active; ? = inconclusive; . = no result shown; [ ] = remark or other dose. An excerpt weighted towards active compounds, which were near 8% of everything screened.

SMILES	Lassa entry inh	HCV inhibitor	HCMV antiviral	MARV entry inh	SARS PLP yeast	FMDV inh
Cc1ccnc(NC(=O)CCCc2ccccc2)c1	16%	9%	34	?	-5%	30%
COc1cccc(Cn2ccn(-c3ccc(F)cc3)c(=O)c2=O)c1	9%[46.1 µM]	.	-19	.	.	-10%
CCN(CC)c1ccc(/C=C2/SC(=O)N(C(C)C)C2=O)o1	?	?	-86*	?	-89%	11%
CCc1nc(SCC(=O)N2CCCC2)c2ccccc2n1	-5%	?	?	11%	-4%	.
CN(C)c1ccc(CNC(=O)C2CCCN(S(=O)(=O)c3ccc4c(c3)oc(=O)n4C)C2)cc1 (stereo not given)	20%[46.1 µM]	.	-105*	-1%[46.1 µM]	.	0%
CCOc1ccccc1NC(=O)c1cccc(NC(=O)c2ccco2)c1	?	3.2µM*	?	?	-25%	?
O=C(CN1Cc2ccccc2OC(c2ccsc2)C1)N1CCC(c2nc3ccccc3[nH]2)CC1 (stereo not given)	.	.	.	.	.	8%
CC(=O)NCc1c(Cl)cccc1-n1cccc1	-2%	19%	-3	-15%	10µM*	6%
COc1ccc(-c2csc(N(CCCN(C)C)C(=O)c3ccccc3Cl)n2)cc1	?	?	-37	5.6µM*	.	20%
Cc1ccc(C(=O)CC(=O)c2ccc(C(C)(C)C)cc2)cc1	.	?	-4	.	1%	28%
O=[N+]([O-])c1ccc(Oc2cccnc2)c([N+](=O)[O-])c1	?	?	2	7.9µM*	.	32µM*
COc1ccc(OC)c(/C=C/C(=O)Nc2ccc(C(=O)OCCC(C)C)cc2)c1	?	.	-18	.	.	-11%
CCOC(=O)c1ccc(N2C(=O)c3n[nH]c(-c4ccco4)c3C2c2cccc(O)c2)cc1 (stereo not given)	?	.	14	?	.	25µM*
Cc1ccc(OCC(=O)OCc2cc(=O)n3nc(C4CCCCC4)sc3n2)cc1C	1%[46.1 µM]	.	25	.	.	-3%
Cc1ccc(NC(=O)c2cc([N+](=O)[O-])ccc2N2CCOCC2)cc1S(=O)(=O)N1CCOCC1	-16%	.	10	?	2%	-17%
CC(C)c1ccc(Cc2cnc(NC(=O)c3ccc4c(c3)CC(c3ccccc3)OC4=O)s2)cc1 (stereo not given)	-2%[46.1 µM]	.	-24	0%[46.1 µM]	.	?
CCOC(=O)N1CCN(C(=O)c2ccc3c(c2)N(C)C(=O)/C(=C\c2ccc(OCC)c(OC)c2)S3)CC1	5µM*	10µM*	?	11µM*	-5%	35µM*
COc1ccc(C2CC(=O)c3cc(-c4nc(-c5cccc([N+](=O)[O-])c5)cs4)c(=O)n(-c4ccccc4N)c3C2)cc1 (stereo not given)	?	.	20	6%[46.1 µM]	.	1%
O=C(NC1(C(F)(F)F)N=C(c2ccccc2)N(Cc2ccccc2)C1=O)c1ccc(F)cc1 (stereo not given)	?	.	-21	?	.	-23%
O=C(NCCCN1CCN(c2cccc(Cl)c2)CC1)c1cnn(-c2ccc(F)cc2)c1-n1cccc1	10%[46.1 µM]	.	-24	.	.	?
COc1cc2c(c(OC)c1OC)-c1ccc(N(C)CC(OC)OC)c(=O)cc1[C@@H](NC(C)=O)CC2	?	22%	-87*	1µM*	0%	-1%
NC(=O)c1cc(-c2ccccc2)nc(N2CCCCCC2)n1	-12%	2%	-13	-18%	-8%	-25%
COc1ccc(OC)c(NC(=O)c2cc3n(n2)C(C(F)(F)F)CC(c2ccc4c(c2)OCO4)N3)c1 (stereo not given)	-7%	32µM*	-29	2%	-5%	0%
O=C(/C=C\c1ccccc1)Nc1ccc(NC(=O)c2ccco2)cc1	-27%	?	-101*	-13%[14.2 µM]	-1%	-21%
O=C(N/N=C/c1cn(CCOc2ccccc2)c2ccccc12)c1ccncc1	?	18%	32	0%	?	7%
SMILES	Lassa entry inh	HCV inhibitor	HCMV antiviral	MARV entry inh	SARS PLP yeast	FMDV inh
Cc1ccc(S(=O)(=O)NCC(=O)N/N=C/c2ccccc2O)cc1	7.3µM*	-87%	-22	?	-1%	-7%
CCOC(=O)c1cccn1C1C(=O)N(C)c2c(F)cccc21 (stereo not given)	.	.	21	.	.	.
O=C(Nc1ccc(-c2nc3ccccc3s2)cc1)c1cc(-n2cnnc2)ccc1Cl	?	4µM*	-82*	?	9%	.
CCc1cccc(CC)c1-n1nnc2c(sc3nc(C)cc(C)c32)c1=O	9%[46.1 µM]	.	-7	2%[46.1 µM]	.	?
O=C(c1ccc2c(=O)n(C3CCCC3)c(=S)[nH]c2c1)N1CCCCCC1	?	?	?	-28%[46.1 µM]	0%	?
CCn1cc(Cl)c(C(=O)N2N=C(c3ccc4ccccc4c3)CC2c2ccccc2O)n1 (stereo not given)	?	?	2	?	7%	-25%
CC(C)CCNC(=O)c1cccc(S(=O)(=O)N2CCc3ccccc32)c1	4µM*	?	8	?	7%	3%
Cc1cc(C)c(S(=O)(=O)NCC(c2cccs2)S(=O)(=O)c2ccccc2)c(C)c1 (stereo not given)	?	.	?	.	.	10%
CN(C)[C@H]1CCN([C@@H]2C[S+](=O)([O-])N[C@@H]2COCc2ccccc2)C1	4%[46.1 µM]	.	.	.	.	.
O=C1C(Cl)=C(NCc2ccco2)C(=O)c2ccccc21	-10%[46.1 µM]	8.9µM*	-86*	?	.	-18%
O=C(COc1cccc2cccnc12)Nc1cccc(S(=O)(=O)N2CCCC2)c1	.	10µM*	-9	.	-2%	?
O=C(NCCNc1ccnc2cc(Cl)ccc12)c1ccccc1F	.	13µM*	-62*	.	0%	?
COc1cccc(OCCCCn2c(-c3ccc(Cl)cc3)nc3ccccc3c2=O)c1	25%[46.1 µM]	.	16	27%[46.1 µM]	.	0%
Cc1ccc(NC(=S)NCc2ccc3[nH]c4c(c3c2)CCCC4)cc1	?	-35%	?	?	-15%	-22%
O=[N+]([O-])c1ccc(-n2nnnc2-c2ccccc2)cc1	.	3%	-20	.	-4%	-4%
COc1ccccc1CNc1nc(NCc2ccccc2OC)c2sccc2n1	.	.	-91*	.	.	22µM*
Cc1[nH]c(C(=O)N/N=C/c2ccc(C(=O)O)cc2)c(C)c1C(=O)N/N=C/c1ccc(C(=O)O)cc1	12%	-14%	-6	?	-2%	-2%
CCOC(=O)c1cnc(-n2nc(C)cc2C)nc1NCc1ccccc1	?	?	-73*	?	-11%	28µM*
CC1C/C(=N\NC(N)=S)c2cc(Cl)ccc2S1 (stereo not given)	?	-19%	-10	13µM*	3%	?
Cc1ccc(NC(=O)c2ccccc2[N+](=O)[O-])cc1[N+](=O)[O-]	.	.	28	.	.	.
OC(CN1c2ccccc2Sc2ccccc21)Cn1nnc2ccccc21 (stereo not given)	-2%	?	17	?	-7%	?
C=C[C@H](O)Cc1c(C)n[nH]c1C	.	.	.	1%	.	.

High-throughput results from PubChem.
